Screening results (PubChem BioAssay)
Dicer inh: blocks human Dicer maturation of pre-miR-21; cat-ELCCA pre-miR-21 Dicer processing, chemiluminescence; active compounds read high; z-score at 25 µM; actives 6% (n = 47,000); in the data active = z-score above about 3, passing the limit was not always enough;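 note: higher signal means more uncleaved substrate so more Dicer inhibition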
Target sequence (Q9UPY3 whole entry, looked up): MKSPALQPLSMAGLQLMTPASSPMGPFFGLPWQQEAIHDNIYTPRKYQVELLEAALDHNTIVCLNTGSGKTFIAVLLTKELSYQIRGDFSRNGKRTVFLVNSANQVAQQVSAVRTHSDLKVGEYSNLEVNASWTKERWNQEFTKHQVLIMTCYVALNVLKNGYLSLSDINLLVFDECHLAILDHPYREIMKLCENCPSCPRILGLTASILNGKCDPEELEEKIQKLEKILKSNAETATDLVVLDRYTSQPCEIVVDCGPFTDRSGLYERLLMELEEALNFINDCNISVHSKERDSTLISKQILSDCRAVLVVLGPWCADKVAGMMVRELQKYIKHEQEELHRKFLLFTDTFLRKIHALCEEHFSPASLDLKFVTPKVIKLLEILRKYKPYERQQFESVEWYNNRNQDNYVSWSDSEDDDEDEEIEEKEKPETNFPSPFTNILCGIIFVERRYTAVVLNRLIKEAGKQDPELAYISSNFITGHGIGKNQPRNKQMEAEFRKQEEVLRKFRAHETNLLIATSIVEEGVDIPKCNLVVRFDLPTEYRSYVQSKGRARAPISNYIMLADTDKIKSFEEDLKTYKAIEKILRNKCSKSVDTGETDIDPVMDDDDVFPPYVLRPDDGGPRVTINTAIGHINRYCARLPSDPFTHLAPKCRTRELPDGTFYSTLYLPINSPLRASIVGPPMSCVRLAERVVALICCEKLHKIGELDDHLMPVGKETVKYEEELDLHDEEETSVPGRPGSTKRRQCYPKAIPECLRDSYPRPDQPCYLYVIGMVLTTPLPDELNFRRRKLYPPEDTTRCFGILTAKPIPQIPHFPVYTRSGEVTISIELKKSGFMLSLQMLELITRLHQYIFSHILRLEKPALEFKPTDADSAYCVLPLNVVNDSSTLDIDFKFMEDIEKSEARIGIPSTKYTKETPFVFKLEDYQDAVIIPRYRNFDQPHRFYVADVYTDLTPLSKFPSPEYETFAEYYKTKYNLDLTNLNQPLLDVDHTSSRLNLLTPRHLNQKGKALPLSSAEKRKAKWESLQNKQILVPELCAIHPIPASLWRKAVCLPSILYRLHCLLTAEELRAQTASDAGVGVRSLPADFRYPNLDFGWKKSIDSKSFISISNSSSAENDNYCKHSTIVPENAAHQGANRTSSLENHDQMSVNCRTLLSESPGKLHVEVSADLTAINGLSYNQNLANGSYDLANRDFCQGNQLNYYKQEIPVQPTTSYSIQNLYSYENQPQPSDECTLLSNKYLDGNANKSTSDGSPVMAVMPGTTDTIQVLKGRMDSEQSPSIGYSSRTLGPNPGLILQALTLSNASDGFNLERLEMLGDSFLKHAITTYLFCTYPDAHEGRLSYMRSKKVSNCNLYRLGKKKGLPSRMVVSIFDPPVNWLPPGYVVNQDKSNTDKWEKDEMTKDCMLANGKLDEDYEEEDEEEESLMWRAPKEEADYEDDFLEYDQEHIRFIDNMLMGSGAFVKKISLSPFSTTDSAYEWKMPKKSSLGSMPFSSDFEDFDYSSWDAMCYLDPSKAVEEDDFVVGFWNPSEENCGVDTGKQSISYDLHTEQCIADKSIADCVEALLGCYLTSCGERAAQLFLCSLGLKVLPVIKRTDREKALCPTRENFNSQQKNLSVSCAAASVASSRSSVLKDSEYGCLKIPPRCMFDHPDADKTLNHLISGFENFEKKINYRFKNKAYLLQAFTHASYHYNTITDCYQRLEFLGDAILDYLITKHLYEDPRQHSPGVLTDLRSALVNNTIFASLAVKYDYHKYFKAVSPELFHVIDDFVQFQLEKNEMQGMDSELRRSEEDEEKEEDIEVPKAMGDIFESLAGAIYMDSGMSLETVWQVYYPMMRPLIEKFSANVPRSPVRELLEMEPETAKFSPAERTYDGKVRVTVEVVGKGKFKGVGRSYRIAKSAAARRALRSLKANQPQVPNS
Of the large screens only hits and unclear results are named; the others gave an inactive call. Many of the other results were omitted from the sample, so hits are more common in it than they were.

CC(=O)Nc1ccc(S(=O)(=O)Nc2nc(C)cc(C)n2)cc1	none
CCn1/c(=C\C=[N+](C)C)c2cccc3cccc1c32	none
CCN(CC)C1=C(C(=O)c2ccccc2)N(CC(N)=O)S(=O)(=O)c2ccccc21	Dicer inh 3.1
O=C1CC(c2ccco2)CC2=C1C(c1ccco1)Nc1ccccc1N2 (stereo unspecified)	none
O=C1c2ccccc2C(=O)N1CNc1ccccc1Oc1ccc(Cl)cc1Cl	none
CCCOc1ccc(C2c3c(oc4cc(C)c(C)cc4c3=O)C(=O)N2c2nccs2)cc1 (stereo unspecified)	none
COc1ccc(-c2c(C(F)(F)F)nn(C)c2NS(C)(=O)=O)cc1	none
N#CC(C(=O)c1ccccc1)=C1SCCCS1	none
COc1ccc(OC)c(NC(=O)C(Cl)Cl)c1	none
CS/C(NCc1cccs1)=C(\C#N)S(=O)(=O)c1ccc(Cl)cc1	none
CC(C)c1nnc(NC(=O)Cn2c(=O)oc3ccccc32)s1	none
N#CC(C(=O)c1ccccc1Cl)=C1SCCCS1	none
O=C(CSc1ccccc1[N+](=O)[O-])NNC(=S)NC1CC2C=CC1C2 (stereo unspecified)	none
Cc1ccc2oc3c(c(=O)c2c1)C(c1ccc(O)cc1)N(Cc1ccccc1)C3=O (stereo unspecified)	none
CCOc1ccc(C2C3=C(CCCC3=O)Nc3nc(-c4ccc(OC)cc4)nn32)cc1 (stereo unspecified)	none
Cc1nonc1NC(=O)OC1CCCCC1	Dicer inh 3.42
O=C(NCC1CCCO1)C1Sc2nnc(-c3ccccc3)n2NC1c1ccccc1 (stereo unspecified)	none
CN(NS(=O)(=O)c1ccc(Cl)c(Cl)c1)c1cccc(F)c1C#N	Dicer inh 3.6
CCCNC(=O)NNC(=O)C(C)n1nnc(-c2cc(C(F)(F)F)cc(C(F)(F)F)c2)n1 (stereo unspecified)	none
CN(C)CCCNCc1cccn1C	Dicer inh 3.1
NC(=S)Nc1ccccc1C(F)(F)F	none
NNC(=O)c1oc2nc(-c3ccc(Cl)cc3)cc(-c3ccccc3)c2c1N	none
Cc1[nH]c(=O)c(-c2ccccc2)c(O)c1C#N	none
O=C(C1=NNCC1c1c2ccccc2cc2ccccc12)c1ccc(Br)cc1 (stereo unspecified)	none
CCCC(=O)n1c(=O)oc2cc(Br)ccc21	Dicer inh 3.95
COc1ccc2[nH]c(C)c(CN3CCCC3)c(=O)c2c1	none
O=C(CSc1nnc(-c2ccccc2)o1)OCc1ccccc1	Dicer inh 3.4
CCNC(=O)NNc1c(Cl)cncc1Cl	none
CSc1ccc(C2Nc3ccccc3NC3=C2C(=O)CC(c2ccccc2)C3)cc1 (stereo unspecified)	none
O=C(Nc1ccccc1)Oc1cccc(N2CCOCC2)c1	Dicer inh 3.3
COc1ccccc1OCCSc1nc(C)cc(=O)[nH]1	none
CCCCC(=O)N(c1ccc2oc(=O)sc2c1)S(=O)(=O)c1cc(OC)ccc1OC	Dicer inh 5.2
O=C(O)CSc1nnc2c3ccccc3n(CCc3ccccc3)c2n1	none
COc1ccc(OCc2nc(C#N)c(N3CCN(c4ccccc4)CC3)o2)cc1	Dicer inh 3
O=C(Nc1ccc(OCc2ccccc2)cc1)Oc1ccccc1N1CCCCC1	Dicer inh 4.8
COc1ccccc1C(=O)CC1(O)C(=O)N(CCc2ccccc2)c2ccc(Br)cc21 (stereo unspecified)	Dicer inh 4.3
CSc1nn(-c2ccccc2)cc1/C(N)=N/O	Dicer inh 6.04
Nc1nonc1C(=O)NCCNCc1cccs1	none
COc1ccc2c(c1OC)C(=O)OC2Nc1cc(C)ccn1 (stereo unspecified)	none
O=C(NS(=O)(=O)c1ccccc1Cl)c1ccc(C(F)(F)F)cc1	none
Clc1cccc(CNCc2ccc3c(c2)OCO3)c1	none
COC(=O)CCS(=O)(=O)c1ccc(Br)cc1	none
O=C(NC(=O)N1CCc2c([nH]c3ccccc23)C1C(F)(F)F)c1ccccc1 (stereo unspecified)	Dicer inh 7.5
COc1ccc(C(=O)CSc2nc(O)cc(=O)[nH]2)cc1	none
CCN(CC)CCOC(=O)c1ccc(N[C@@H]2O[C@H](CO)[C@@H](O)[C@H](O)[C@H]2O)cc1	none
O=C(Oc1ccc2oc(=O)sc2c1)c1ccccc1Cl	Dicer inh 7.2
CC1CN(c2ncnc3sc4c(c23)CCCC4)CC(C)O1 (stereo unspecified)	none
O=C1c2ccc([N+](=O)[O-])cc2C(=O)N1CNc1cc(C(F)(F)F)cc(C(F)(F)F)c1	none
CC(C(=O)NNC(=O)C(C)(C)C)n1nnc(-c2cc(C(F)(F)F)cc(C(F)(F)F)c2)n1 (stereo unspecified)	Dicer inh 3.8
Cc1nc(N2CCCC2)ncc1S(=O)(=O)c1ccc(Cl)cc1	none
c1ccc2[nH]c(CN3CCN(c4ncnc5sc6c(c45)CCCC6)CC3)nc2c1	none
O=C(c1ccccc1)N1CCN(C2=NS(=O)(=O)c3ccccc32)CC1	none
COC(=O)C1C2C=CC3(CN(c4ccc(Cl)cc4)C(=O)C13)O2 (stereo unspecified)	none
Cc1cccc(Cl)c1OC(=O)c1cc(C(C)(C)C)nn1C	none
CCS(=O)(=O)n1nc(-c2ccc(Cl)cc2)nc1SC	none
CCOC(=O)Sc1ccc2ccccc2c1	none
CN(C)c1nc(OCCNS(=O)(=O)c2ccccc2)nc(N(C)C)n1	none
O=c1[nH]cnc2c1oc1nc(-c3ccc(Cl)cc3)cc(-c3ccco3)c12	Dicer inh 6.5
CC(C)n1cnc2cc(NCc3ccco3)ccc21	none
Clc1ccc(CN2C3=NCCCN3c3ccccc32)cc1	none
COc1nc(Nc2ccccc2)nc(OC)n1	none
O=C1ON=C(c2ccccc2)/C1=C1\SC(C(=O)c2cccs2)=NN1c1ccc(Cl)cc1	none
COC(=O)c1ccc(COC(=O)CCc2nc3ccccc3[nH]c2=O)cc1	none
Cc1ccc(-c2csc(N=C(N)N)n2)c(C)c1	none
c1ccc(-c2cc3ccccc3nn2)cc1	none
CSc1nnc(-c2ccc(C)cc2)o1	none
C#Cc1cccc(NCN2C(=O)c3ccccc3C2=O)c1	Dicer inh 3.09
Cn1c(=O)c2c(nc(NCCO)n2CC(O)COc2ccccc2)n(C)c1=O (stereo unspecified)	none
Fc1ccc(C2Nc3cccc4cccc(c34)N2)cc1	none
N#Cc1nc(COc2cccc(Cl)c2)oc1NCc1ccco1	none
Nc1nc2c(c(=O)[nH]1)C(c1ccc(OCc3ccc(Cl)cc3)cc1)CC(=O)N2 (stereo unspecified)	none
CC1=Nc2cc(Cl)c(Cl)cc2NC(C)(C)C1	Dicer inh 7.2
Cc1ccc(C2Nc3ccccc3NC3=C2C(=O)CC(C)(C)C3)c(O)c1 (stereo unspecified)	none
CCc1n(CC(O)COc2ccc(OC)cc2)c2ccccc2[n+]1C (stereo unspecified)	none
O=C(O)c1ccc(-n2nnnc2SCC(=O)N2CCOCC2)cc1	none
O=S(=O)(Nc1nc(SCc2ccc(Cl)cc2)n[nH]1)c1ccc2c(c1)CCO2	none
CC(=O)n1nc(C)c(Sc2nnnn2-c2ccccc2)c1C	none
CCOC(=O)c1nn(-c2ccccc2)c2nc(Nc3ccc(Cl)cc3)cc(=O)n12	none
COc1cc(NC(=O)N2c3ccccc3Sc3ccccc32)c(C(=O)O)cc1OC	none
CCOC(=O)c1sc(SC)c2c1CCCC2O (stereo unspecified)	none
CCc1ccc(C2Nc3ccccc3S(=O)(=O)N2Cc2ccccc2)cc1 (stereo unspecified)	none
O=C(Cn1c(=O)oc2ccccc21)Nc1nnc(SCc2ccccc2)s1	Dicer inh 3
